Source: PubChem BioAssay (Tox21)
Inconclusive results are not listed. Calls of active or inactive are those of the source. Unless noted, calls follow the shape of the full dose curve.

Legend:
[1] = Nuclear factor erythroid 2-related factor 2/antioxidant responsive element (Nrf2/ARE) small molecule agonists: qHTS cell viability counter screen in human keratinocytes (AID 1919968; active = well fitted curve in the direction sought with a large enough effect in the repeat runs; an effect the other way counts as inactive or inconclusive; also: nearly all actives have a fitted effect of over 55% in size)
Procedure, shortened: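 Cytotoxicity was multiplexed with the Nrf2/ARE luciferase assay in the same wells. Stably transfected HaCaT keratinocytes were treated with test compounds for 23 h at 37 C. Cell viability was then measured by CellTiter-Fluor fluorescence.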

[2] = Nuclear factor erythroid 2-related factor 2/antioxidant responsive element (Nrf2/ARE) small molecule agonists: luciferase reporter gene qHTS assay in human keratinocytes (AID 1919969); also: nearly all actives have a fitted effect of over 35% in size
[3] = target: Gonadotropin-releasing hormone receptor (Homo sapiens) (UniProt P30968); assay: Human gonadotropin-releasing hormone receptor (GnRHR) small molecule agonists, calcium flux assay in GnRHR-HEK293 cells (AID 1920063); also: nearly all actives have a fitted effect of over 35% in size
Procedure, shortened: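 Agonist activity was measured as intracellular calcium flux in HEK293 cells engineered to stably express human GnRHR. After dye loading for 1 hour at 37 C, compounds in DMSO were added and fluorescence was followed for 3 minutes.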

[4] = target: KiSS-1 receptor (Homo sapiens) (UniProt Q969F8); assay: Human kisspeptin (KISS1R) small molecule agonists, calcium flux assay in KISS1R-HEK293 cells (AID 1920064; active = well fitted curve in the direction sought with a large enough effect in the repeat runs; an effect the other way counts as inactive or inconclusive)
Procedure, shortened: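 Agonist activity is monitored as intracellular calcium rise in engineered HEK293 cells carrying human KISS1R. Cells are dye-loaded for 1 h at 37 C before compound addition, and fluorescence is recorded for 3 min.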

[5] = G protein-coupled receptor (GPCR) small molecule agonists, calcium flux assay: HEK293 wild type cell line counter screen (AID 1920065)
Procedure, shortened: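 Seed cells, incubate 18 h (37 C, 5% CO2); add calcium dye, 1 h at 37 C; pin-transfer compounds, ATP control or DMSO; read fluorescence 480/540 nm each second for 3 min.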

[6] = p53 small molecule agonists, cell-based qHTS assay with human liver microsomes (AID 1963577)
Procedure, shortened: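 p53RE-bla cells, 4,000/well, compound added after 5 h, with human liver microsomes 0.5 mg/mL and NADPH 0.5 mg/mL final; 16 h at 37 C, then LiveBLAzer 2 h RT, fluorescence.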

[7] = p53 small molecule agonists, cell-based qHTS assay with rat liver microsomes (AID 1963578)
Procedure, shortened: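 p53RE-bla cells, 4,000/well, pre-incubated 5 h, then given compounds plus rat liver microsomes (0.5 mg/mL final) and NADPH (0.5 mg/mL final). Incubation 16 h at 37 C; beta-lactamase reporter read by LiveBLAzer fluorescence after 2 h at room temperature.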

[8] = p53 small molecule agonists, cell-based qHTS assay with human liver microsomes: qHTS cell viability counter screen (AID 1963579); also: nearly all actives have a fitted effect of over 45% in size
Procedure, shortened: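 p53RE-bla cells, 4,000/well, dosed 5 hours after plating, with human liver microsomes (0.5 mg/mL final) plus NADPH (0.5 mg/mL final), 16 hours at 37 C. Viability read as CellTiter-Glo luminescence after 30 min at room temperature.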

[9] = p53 small molecule agonists, cell-based qHTS assay with rat liver microsomes: qHTS cell viability counter screen (AID 1963580); also: nearly all actives have a fitted effect of over 45% in size
Procedure, shortened: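 After the beta-lactamase ratio was read, CellTiter-Glo was added to the same wells and luminescence measured at 30 min; cells had been treated 16 h at 37 C with compounds, rat liver microsomes and NADPH (0.5 mg/mL final each).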

[10] = p53 small molecule agonists, cell-based qHTS assay: qHTS cell viability counter screen (AID 1963581); also: nearly all actives have a fitted effect of over 45% in size
Procedure, shortened: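 Viability was counter-screened in parallel with the p53 agonist reporter by measuring intracellular ATP luminescence in the same HCT-116 p53RE-bla wells after 16 h compound treatment at 37 C.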

[11] = p53 small molecule agonists, cell-based qHTS assay (AID 1963582; active = well fitted activation curve with a large enough effect in the signal ratio in the repeat runs, not every such curve was filed as active; the % refers to the signal ratio)
Procedure, shortened: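 Cells carrying a p53-responsive bla reporter are treated with test compounds for 16 h at 37 C; beta-lactamase activity is then detected with LiveBLAzer B/G FRET substrate after 2 h at room temperature.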

[12] = target: 5-hydroxytryptamine receptor 2A (Homo sapiens) (UniProt P28223); assay: 5-hydroxytryptamine receptor 2A (HTR2A) small molecule antagonists, cell-based qHTS assay (AID 1963586); also: nearly all actives have a fitted effect of over 45% in size
Procedure, shortened: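 CHO cells stably expressing human HTR2A were plated for 18 h at 37 C, then loaded with calcium dye for 1 h. Compounds were preincubated 5 min at room temperature before DOI (4 nM solution) was added. Kinetic fluorescence was read for 3 min.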

[13] = target: 5-hydroxytryptamine receptor 2A (Homo sapiens) (UniProt P28223); assay: 5-hydroxytryptamine receptor 2A (HTR2A) small molecule agonists, cell-based qHTS assay (AID 1963587); also: nearly all actives have a fitted effect of over 30% in size
Procedure, shortened: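 CHO cells stably expressing human HTR2A, plated 18 h, loaded with calcium dye 1 h at 37 C. Agonist mode: compounds added and intracellular calcium fluorescence recorded kinetically for 2 min at 1 sec intervals.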

[14] = target: Muscarinic acetylcholine receptor M1 (Homo sapiens) (UniProt P11229); assay: Cholinergic receptor muscarinic 1 (CHRM1) small molecule agonists, cell-based qHTS assay (AID 1963589); also: nearly all actives have a fitted effect of over 35% in size
Procedure, shortened: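 Cells were plated and incubated 18 h at 37 C/5% CO2, loaded with calcium dye for 1 h at 37 C, then treated with compounds in DMSO. Fluorescence was recorded kinetically at 1 sec intervals.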

[15] = cAMP Responsive Elements (CRE) small molecule agonists, cell-based qHTS assay (AID 1963590)
Procedure, shortened: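 Cells carrying a CRE-driven beta-lactamase reporter (HEK 293T) are seeded, incubated overnight (18 h), and treated with test compounds for 3 h at 37 C; reporter activity is then detected with a FRET substrate after 2 h at room temperature.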

[16] = cAMP Responsive Elements (CRE) small molecule antagonists, cell-based qHTS assay (AID 1963591; active = well fitted inhibition curve with a large enough effect in the signal ratio in the repeat runs, not every such curve was filed as active; the % refers to the signal ratio)
Procedure, shortened: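 Cells (CRE-bla HEK 293T, DMEM with 10% dialyzed FBS and 25 mM HEPES) are seeded and incubated 18 h. Compounds are added with NKH477 agonist at 0.25 uM final for 3 h, then FRET substrate for 2 h.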

[17] = target: Beta-2 adrenergic receptor (Homo sapiens) (UniProt P07550); assay: Adrenergic beta2 receptor (ADRB2) small molecule antagonists, cell-based qHTS assay (AID 1963592); also: series mostly up to about 92 µM; nearly all actives have a fitted effect of over 50% in size
Procedure, shortened: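 Assay format: CHO-ADRB2 cells, 18-20hr seeding at 37C/5% CO2, then compound plus 1nM isoproterenol agonist mix for 0.5hr RT. Homogeneous time-resolved fluorescence cAMP detection after 1hr, expressed as 665/615 nm ratio.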

[18] = target: D(2) dopamine receptor (Homo sapiens) (UniProt P14416); assay: Dopamine D2 receptor (DRD2) small molecule agonists, cell-based qHTS assay (AID 1963594); also: nearly all actives have a fitted effect of over 35% in size
Procedure, shortened: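 HEK293 cells stably expressing human DRD2, pre-treated with PDE inhibitor Ro20-1724 (0.1 mM final) and compound 10 min at room temperature, then stimulated with NKH477 (200nM […]) for 30 min. cAMP read by HTRF (665/620 nm).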

[19] = target: D(2) dopamine receptor (Homo sapiens) (UniProt P14416); assay: Dopamine D2 receptor (DRD2) small molecule antagonists, cell-based qHTS assay (AID 1963595; active = well fitted inhibition curve with a large enough effect in the signal ratio in the repeat runs, with a control signal flat; the % refers to the signal ratio)
Procedure, shortened: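 HTRF cAMP read-out at 665 and 620 nm emission (340 nm excitation). Antagonist mode: compounds were tested against 12 nM quinpirole in DRD2-HEK293 cells, with 200 nM NKH477 raising cAMP and 0.1 mM Ro20-1724 blocking its breakdown.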

[20] = target: Muscarinic acetylcholine receptor M1 (Homo sapiens) (UniProt P11229); assay: Cholinergic receptor muscarinic 1 (CHRM1) small molecule antagonists, cell-based qHTS assay (AID 1963588); also: nearly all actives have a fitted effect of over 40% in size
Procedure, shortened: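 Compounds were tested at 15 concentrations in three independent runs. Dye-loaded CHRM1-CHO cells were exposed 5 min at room temperature before stimulation by acetylcholine added at 50nM. Intracellular calcium was read kinetically on FDSS for 3 min.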
% is scaled to controls: 0 for no effect and ±100 for the full control effect.

Sequence of KiSS-1 receptor (Homo sapiens) (Q969F8 whole entry, looked up): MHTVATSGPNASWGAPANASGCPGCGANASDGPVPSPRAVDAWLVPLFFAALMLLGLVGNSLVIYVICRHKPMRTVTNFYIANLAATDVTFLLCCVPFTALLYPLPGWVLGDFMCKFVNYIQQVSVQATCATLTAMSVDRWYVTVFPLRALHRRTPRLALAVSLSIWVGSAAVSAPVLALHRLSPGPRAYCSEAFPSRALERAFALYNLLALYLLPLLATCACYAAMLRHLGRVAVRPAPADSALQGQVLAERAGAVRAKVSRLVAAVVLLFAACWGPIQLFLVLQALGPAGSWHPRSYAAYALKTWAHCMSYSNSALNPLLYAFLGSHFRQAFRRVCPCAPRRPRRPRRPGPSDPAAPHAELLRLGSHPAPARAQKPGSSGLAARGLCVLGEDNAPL
Sequence of Muscarinic acetylcholine receptor M1 (Homo sapiens) (P11229 whole entry, looked up): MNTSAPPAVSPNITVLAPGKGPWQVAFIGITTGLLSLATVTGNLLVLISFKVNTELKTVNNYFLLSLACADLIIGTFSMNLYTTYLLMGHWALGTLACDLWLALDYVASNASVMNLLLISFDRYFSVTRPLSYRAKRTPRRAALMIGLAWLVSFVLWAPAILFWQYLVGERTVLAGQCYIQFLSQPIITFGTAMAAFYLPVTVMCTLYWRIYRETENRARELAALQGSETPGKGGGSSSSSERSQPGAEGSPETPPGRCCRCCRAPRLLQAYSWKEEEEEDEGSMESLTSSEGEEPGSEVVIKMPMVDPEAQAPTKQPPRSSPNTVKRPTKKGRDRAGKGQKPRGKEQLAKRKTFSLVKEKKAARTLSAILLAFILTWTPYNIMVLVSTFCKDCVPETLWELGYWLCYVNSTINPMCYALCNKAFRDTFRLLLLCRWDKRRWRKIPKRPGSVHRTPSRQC
Sequence of D(2) dopamine receptor (Homo sapiens) (P14416 whole entry, looked up): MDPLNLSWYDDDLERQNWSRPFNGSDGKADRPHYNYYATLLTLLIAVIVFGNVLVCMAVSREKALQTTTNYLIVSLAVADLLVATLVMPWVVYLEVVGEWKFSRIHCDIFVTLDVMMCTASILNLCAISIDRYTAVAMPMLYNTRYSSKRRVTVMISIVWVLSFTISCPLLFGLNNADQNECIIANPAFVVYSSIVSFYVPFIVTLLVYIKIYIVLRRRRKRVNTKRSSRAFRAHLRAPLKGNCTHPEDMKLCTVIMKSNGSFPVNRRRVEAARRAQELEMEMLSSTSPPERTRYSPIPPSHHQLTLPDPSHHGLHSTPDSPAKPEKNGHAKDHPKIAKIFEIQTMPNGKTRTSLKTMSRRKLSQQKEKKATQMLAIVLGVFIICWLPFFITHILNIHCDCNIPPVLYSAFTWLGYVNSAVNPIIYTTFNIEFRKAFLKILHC
Sequence of Beta-2 adrenergic receptor (Homo sapiens) (P07550 whole entry, looked up): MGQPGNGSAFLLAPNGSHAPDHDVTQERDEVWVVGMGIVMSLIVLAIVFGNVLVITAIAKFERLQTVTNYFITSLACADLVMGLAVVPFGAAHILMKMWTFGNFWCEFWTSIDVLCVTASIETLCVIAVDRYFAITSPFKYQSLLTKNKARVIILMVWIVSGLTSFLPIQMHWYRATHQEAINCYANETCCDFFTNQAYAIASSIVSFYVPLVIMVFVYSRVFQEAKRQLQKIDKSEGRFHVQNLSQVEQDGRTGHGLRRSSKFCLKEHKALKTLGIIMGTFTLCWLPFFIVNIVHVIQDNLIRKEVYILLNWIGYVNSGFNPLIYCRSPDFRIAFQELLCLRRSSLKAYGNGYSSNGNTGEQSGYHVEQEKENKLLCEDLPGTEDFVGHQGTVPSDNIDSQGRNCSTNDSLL
Sequence of 5-hydroxytryptamine receptor 2A (Homo sapiens) (P28223 whole entry, looked up): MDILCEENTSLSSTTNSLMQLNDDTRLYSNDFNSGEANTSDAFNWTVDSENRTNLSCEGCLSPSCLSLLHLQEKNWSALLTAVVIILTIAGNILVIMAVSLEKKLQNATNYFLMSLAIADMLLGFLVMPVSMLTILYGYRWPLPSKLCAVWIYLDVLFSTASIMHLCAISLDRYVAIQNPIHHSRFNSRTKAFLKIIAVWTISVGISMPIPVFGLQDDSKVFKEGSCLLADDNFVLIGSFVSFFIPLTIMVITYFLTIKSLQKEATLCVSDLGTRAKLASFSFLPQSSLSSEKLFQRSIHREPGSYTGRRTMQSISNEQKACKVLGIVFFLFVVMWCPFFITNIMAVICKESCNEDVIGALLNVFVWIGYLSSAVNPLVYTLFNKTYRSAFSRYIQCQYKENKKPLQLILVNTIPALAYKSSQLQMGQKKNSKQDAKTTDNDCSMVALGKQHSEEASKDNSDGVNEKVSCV
Sequence of Gonadotropin-releasing hormone receptor (Homo sapiens) (P30968 whole entry, looked up): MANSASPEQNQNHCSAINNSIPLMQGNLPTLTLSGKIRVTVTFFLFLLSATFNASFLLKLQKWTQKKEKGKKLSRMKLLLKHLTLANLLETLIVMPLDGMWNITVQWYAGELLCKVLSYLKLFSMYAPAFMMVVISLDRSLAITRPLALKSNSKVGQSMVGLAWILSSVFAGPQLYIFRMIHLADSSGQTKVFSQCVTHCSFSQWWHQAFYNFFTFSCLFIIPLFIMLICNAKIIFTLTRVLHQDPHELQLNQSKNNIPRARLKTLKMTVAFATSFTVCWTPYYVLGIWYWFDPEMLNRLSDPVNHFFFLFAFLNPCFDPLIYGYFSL

CCC1(CO)COCOC1
inactive: Potency [1] | Potency [2] | Potency [3] | outcome [4] | outcome [5] | Potency [6] | Potency [7] | Potency [8] | Potency [9] | Potency [10] | Potency [11] | Potency [12] | Potency [13] | Potency [14] | Potency [15] | Potency [16] | Potency [17] | Potency [18] | Potency [19]

O=C(OCC1(COC(=O)c2cccnc2)CCCC(COC(=O)c2cccnc2)(COC(=O)c2cccnc2)C1O)c1cccnc1
inactive: Potency [1] | Potency [2] | Potency [3] | outcome [4] | outcome [5] | Potency [6] | Potency [7] | Potency [8] | Potency [9] | Potency [10] | Potency [11] | Potency [12] | Potency [13] | Potency [20] | Potency [17] | Potency [18]

C=C[Si](C)(C)Cl
inactive: activity change, negative = cytotoxicity [1] -0.368% [at 8.39 µM] | activity, positive = activation [2] -0.9% [at 8.39 µM] | activity change [3] -0.471% [at 5.22 µM, stronger effect = higher value] | activation [4] -1.18% [at 6.97 µM] | activation [5] 0.126% [at 5.23 µM] | activation [6] -12.4% [at 5.99 µM] | activation [7] 0.959% [at 5.99 µM] | activity change, negative = cytotoxicity [8] -13% [at 5.99 µM] | activity change, negative = cytotoxicity [9] 8.84% [at 5.99 µM] | activity change, negative = cytotoxicity [10] -0.14% [at 5.99 µM] | activation [11] 0.341% [at 5.99 µM] | activity, negative = inhibition [12] -2.68% [at 5.62 µM] | activation [13] -0.8% [at 7.02 µM] | activation [14] 0.156% [at 6.97 µM] | activation [15] 0.4% [at 8.39 µM] | activity change, negative = inhibition [16] -10% [at 8.39 µM] | activity change, negative = inhibition [17] 2.31% [at 8.39 µM] | activation [18] 0.612% [at 8.39 µM] | activity change, negative = inhibition [19] 6.57% [at 8.38 µM]

Nc1ccc(C(=O)Oc2ccccc2)c(O)c1
inactive: Potency [1] | Potency [2] | Potency [3] | outcome [4] | outcome [5] | Potency [6] | Potency [7] | Potency [8] | Potency [9] | Potency [10] | Potency [11] | Potency [12] | Potency [13] | Potency [14] | Potency [15] | Potency [16] | Potency [18] | Potency [19]

CCCCCCCCCC=O
inactive: Potency [1] | Potency [2] | Potency [3] | outcome [4] | outcome [5] | Potency [6] | Potency [7] | Potency [8] | Potency [9] | Potency [10] | Potency [11] | Potency [12] | Potency [13] | Potency [20] | Potency [17] | Potency [18] | Potency [19]

C[C@H](CN1CCCC1)C(=O)c1ccc(C(F)(F)F)cc1
inactive: Potency [1] | Potency [2] | Potency [3] | outcome [4] | outcome [5] | Potency [6] | Potency [7] | Potency [8] | Potency [9] | Potency [10] | Potency [11] | Potency [12] | Potency [13] | Potency [14] | Potency [15] | Potency [17] | Potency [18] | Potency [19]

CCCCC(CC)CN (stereo not drawn)
inactive: Potency [1] | Potency [2] | Potency [3] | outcome [4] | outcome [5] | Potency [6] | Potency [7] | Potency [8] | Potency [9] | Potency [10] | Potency [11] | Potency [12] | Potency [13] | Potency [14] | Potency [15] | Potency [16] | Potency [17] | Potency [18]

C1OCOCO1
inactive: Potency [1] | Potency [2] | Potency [3] | outcome [4] | outcome [5] | Potency [6] | Potency [7] | Potency [8] | Potency [9] | Potency [10] | Potency [11] | Potency [12] | Potency [13] | Potency [14] | Potency [15] | Potency [16] | Potency [18] | Potency [19]
